From PubChem
3T3 cytotox: Cytotoxic Profiling in NIH 3T3 Cell Line of Diverse Libraries Using Quantitative High-Throughput Screening; NIH 3T3 viability, CellTiter-Glo ATP luminescence, 48-72 h; Potency, µM (titrated, usually from 96.7 µM), most hits filed as inhibitors; hit rate 4.3% among 94,000; note: nearly all actives have a fitted effect of over 55% in size
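Viability of NIH 3T3 cells after 48 or 72 hr compound treatment at 37 °C was assessed by CellTiter-Glo, with luminescence imaged following a 10 min room-temperature step.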
NPR1 antag: Natriuretic polypeptide receptor (hNpr1) antagonism - Primary qHTS | Atrial natriuretic peptide receptor 1 (Homo sapiens), P16066 | HEK293 hNpr1 GloSensor cGMP, ANP-stimulated luminescence | Potency, µM (doses to about 46.3 µM), usual class: inhibitors | hit rate 1.6% among 76,000 | AID 1347048, 2019; calls by dose curve; note: nearly all actives have a fitted effect of over 60% in size
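Compound pre-incubated 30 min at room temperature on GloSensor-loaded HEK293 cells stably carrying hNpr1 and the pGS-40F cGMP biosensor. Stimulation uses hNppA at 0.1 nM final; luminescence is taken at baseline and 20 min post-agonist.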
FLuc inh: Firefly luciferase inhibition profiling of diverse chemical library using quantitative high-throughput screening | purified P. pyralis luciferase, luminescence, biochemical | Potency, µM (series often up to 115 µM), most hits filed as inhibitors | AID 1347043, 2019 | Luciferin 4-monooxygenase (Photinus pyralis), P08659 | hit rate 2.5% among 76,000; note: nearly all actives have a fitted effect of over 65% in size
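Biochemical qHTS: compound (6-point titration) added to 10uM D-luciferin plus 10uM ATP in Tris acetate pH 7.5 buffer with Mg, Tween-20 and BSA, then purified enzyme at 10nM; light output imaged.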
GPT2 inh: Primary qHTS assay for inhibitors of Glutamate pyruvate transaminase 2 (GPT2) | Recombinant GPT2, coupled pyruvate oxidase/HRP Amplex Red fluorescence | Potency, µM (top dose mostly 57.7 µM), hits mostly inhibitors | hit rate 0.25% among 100,000; note: nearly all actives have a fitted effect of over 60% in size
Target sequence (Q8TD30 whole entry, looked up): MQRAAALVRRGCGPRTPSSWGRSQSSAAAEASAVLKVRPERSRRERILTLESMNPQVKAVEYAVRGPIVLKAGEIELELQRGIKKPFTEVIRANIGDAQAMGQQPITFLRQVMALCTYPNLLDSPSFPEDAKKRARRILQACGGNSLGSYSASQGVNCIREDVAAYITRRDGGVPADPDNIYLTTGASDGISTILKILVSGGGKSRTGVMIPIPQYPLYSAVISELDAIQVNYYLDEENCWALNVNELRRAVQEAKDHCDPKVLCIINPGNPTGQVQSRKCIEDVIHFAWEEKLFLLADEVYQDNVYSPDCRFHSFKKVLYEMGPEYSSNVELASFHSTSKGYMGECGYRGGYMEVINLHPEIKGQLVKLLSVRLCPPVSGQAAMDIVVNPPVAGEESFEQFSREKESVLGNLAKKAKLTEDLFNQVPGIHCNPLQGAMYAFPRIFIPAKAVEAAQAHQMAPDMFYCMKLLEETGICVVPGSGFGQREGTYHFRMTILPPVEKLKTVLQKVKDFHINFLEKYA
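GPT2 10ng/uL, a-KG 250uM, L-Ala 2mM, HEPES pH7.5 + 0.0001% Tween; 30 min RT. Then Amplex mix (PO/HRP/ThPP), 30 min RT dark, fluorescence. AOA 50uM used as positive control.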
HEK cytotox: Cytotoxic Profiling in HEK 293 Cell Line of Diverse Libraries Using Quantitative High-Throughput Screening. HEK 293 viability, ATP luminescence (CellTiter-Glo), 48-72 h. Potency, µM (top dose mostly 115 µM), actives largely listed as inhibitors. hit rate 6.6% among 94,000; note: nearly all actives have a fitted effect of over 60% in size
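HEK 293 seeded at 250 cells/well receive compound via pintool. After 48 or 72 hr at 37 degree Celsius, 5% CO2 and 95% humidity, CellTiter-Glo is dispensed and luminescence read following 10 min at room temperature.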
Large screens that a line does not name were inactive. Shown are actives, neighbours in structure and some others; about 10% of the full set was active somewhere. Unless noted, calls come from the whole dose curve; as a rule, active = well fitted curve in the direction sought with a large enough effect; inconclusive = small, poorly fitted or top-dose-only effect, or another doubt; inactive = no such curve, though single readings can be large; an effect the other way counts as inactive or inconclusive.

CN(C)CCNC(=O)c1nc2nc(-c3ccccc3)c(-c3ccccc3F)cc2n1C	3T3 cytotox 35µM, NPR1 antag inconclusive, HEK cytotox 50µM
COc1ccc(S(=O)(=O)N2CCc3c(C(=O)NC4CCCC4)cccc32)cc1	3T3 cytotox inconclusive, NPR1 antag inconclusive, GPT2 inh inconclusive, HEK cytotox inconclusive
COc1ccc(-c2nc(CN3CCC(CO)CC3)c(C)o2)c2ccccc12	3T3 cytotox inconclusive, HEK cytotox 20µM
O=C1c2cc(N3CCOCC3)nc(-c3cccc(CO)c3)c2CN1Cc1ccccc1	HEK cytotox 79.4µM
O=c1c2nc(Nc3ccc(C(F)(F)F)cc3)ccc2ncn1C1CC1	3T3 cytotox inconclusive, FLuc inh 63µM, GPT2 inh inconclusive, HEK cytotox inconclusive
N#Cc1cccc(-c2cn3c(n2)N(C(=O)c2ccccn2)CCC3)c1	HEK cytotox inconclusive
CCCn1cc(-c2ccnc(NC3CCN(Cc4ccccn4)CC3)n2)c(C)n1	3T3 cytotox inconclusive, HEK cytotox 28.2µM
COC(=O)[C@@H]1Cc2c([nH]c3ccccc23)[C@@H]2C[C@@H](NCCCn3ccnc3)C[C@@H](c3ccc(F)c(F)c3)N12	3T3 cytotox 28µM, HEK cytotox 25µM
Cc1ccc(C)c(S(=O)(=O)N2CCCC(CO)(Cc3cccc(Cl)c3)C2)c1 (stereo not given)	3T3 cytotox inconclusive, HEK cytotox inconclusive
COc1ccc(Nc2ccc3nnc(-c4ccc(C)cn4)n3n2)cc1	3T3 cytotox inconclusive, HEK cytotox 70.8µM
COc1ccc(C(=O)NC2CCCc3c2[nH]c2c(Cl)cccc32)cc1OC (stereo not given)	3T3 cytotox inconclusive, HEK cytotox inconclusive
COc1ccc(CC(=O)NC2CCCc3c2[nH]c2ccccc32)cc1OC (stereo not given)	3T3 cytotox inconclusive, NPR1 antag inconclusive, HEK cytotox 35.5µM
CN(C1CCc2ccccc21)S(C)(=O)=O (stereo not given)	none
CN(C)C(=O)C1CN(C(=O)NCc2ccccc2)CC12CCOCC2 (stereo not given)	none
CC(=O)Nc1ccccc1-c1nccc2c(=O)cc(N(C)c3ccccc3)oc12	3T3 cytotox inconclusive
Cc1oc2ccn(Cc3ccc(F)cc3)c(=O)c2c1C(=O)NC1CCCCCC1	3T3 cytotox inconclusive, HEK cytotox 35µM
Cc1nn2c(c1-c1cccnc1N1CCOCC1)N(C(=O)c1cc3ccccc3n1C)CCC2	3T3 cytotox inconclusive
COC(=O)[C@@H]1Cc2c([nH]c3ccccc23)[C@H]2C[C@H](NCCCn3ccnc3)C[C@@H](c3ccccc3F)N21	3T3 cytotox 5µM, HEK cytotox inconclusive
Cc1ccc(-c2cc(C(=O)N3CCN(Cc4ccccc4)CC3)c3cnn(C)c3n2)c(C)c1	3T3 cytotox inconclusive, HEK cytotox inconclusive (no result: NPR1 antag, FLuc inh)
COCCNC(=O)C1(C)CCc2cnc(Nc3ccccc3)nc21 (stereo not given)	3T3 cytotox 79.4µM, HEK cytotox inconclusive
CCc1n[nH]c(CC2CCN(C(=O)c3sc(C)nc3C)CC2)n1	none
CNC(=O)[C@H]1C[C@H](Oc2ccccc2)CN1Cc1sccc1C	HEK cytotox inconclusive
C/C1=C\CCC2=CC(OC2=O)C(C)(C)/C=C/C1=O (stereo not given)	none (no result: 3T3 cytotox, NPR1 antag, FLuc inh, HEK cytotox)
COc1ccccc1-c1cccc(C(=O)N2CCN(C(=O)c3ccccc3F)CC2)c1	HEK cytotox 89.1µM (no result: NPR1 antag, FLuc inh)
O=C(NCC1CC1)c1nc2c(o1)CCN(Cc1cccs1)CC2	FLuc inh 71µM, HEK cytotox inconclusive
O=C(Cc1cccs1)N1CCCN(CCc2ccccc2)c2ccccc21	3T3 cytotox 31.6µM, HEK cytotox inconclusive
CC(C)(Oc1nn(Cc2cccc(Cl)c2)c2ccccc12)C(=O)N1CCOCC1	3T3 cytotox inconclusive, NPR1 antag inconclusive, HEK cytotox 89µM
